# Measurements taken from PubChem BioAssay.
# Activity calls are given as the source filed them. Unless noted, no rule for the calls is given here.
# Experiments:
# [1] = test system: XIP peptide (Xip251-270) binding; assay: XIP fragment 251-270 binding compounds – biochemical, small-molecule microarray, fluorescence 635/667 nm, 0.1 µg/mL protein, primary screen (AID 1182); settings: fluorescent protein binding, 635 nm, higher = more signal, called active from +8 up or from −8 down
# XIP peptide (Xip251-270) = assay: compounds binding XIP fragment 251-270 – biochemical, small-molecule microarray, fluorescence 635/667 nm, 0.5 µg/mL protein, primary screen (AID 1183); settings: fluorescence 635 nm, higher = more signal
# [2] = blood-stage malaria parasite viability loss – strain 3D7, DAPI fluorescence, 100 nL, primary screen (AID 1184);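 also: parasites grown inside human red blood cells in medium with human serum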; settings: P. falciparum 3D7 growth, 3 d, higher = more signal
# [3] = biological target: Homeobox protein Hox-A13 (Mus musculus) (UniProt Q62424); assay: disruptors of Hoxa13 oligonucleotide interaction – biochemical, fluorescence polarization, labeled oligonucleotide, primary screen (AID 1185); settings: Hoxa13:DNA binding, 15 min, higher = more signal, called active from +8 up or from −8 down
# Homeobox protein Hox-A13 (Mus musculus), sequence (Q62424 whole entry, looked up): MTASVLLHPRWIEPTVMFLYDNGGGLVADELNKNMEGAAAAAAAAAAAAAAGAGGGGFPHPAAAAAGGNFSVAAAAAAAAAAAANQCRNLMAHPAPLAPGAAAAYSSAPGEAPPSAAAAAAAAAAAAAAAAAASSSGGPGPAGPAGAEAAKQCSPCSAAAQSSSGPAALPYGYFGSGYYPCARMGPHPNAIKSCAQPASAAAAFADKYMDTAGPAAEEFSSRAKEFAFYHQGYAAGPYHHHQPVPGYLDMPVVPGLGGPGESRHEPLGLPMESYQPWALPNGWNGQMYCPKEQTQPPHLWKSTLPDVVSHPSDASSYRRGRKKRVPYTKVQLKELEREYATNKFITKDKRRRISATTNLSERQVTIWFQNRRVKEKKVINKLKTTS
# [4] = blockers of DNA damage checkpoint Chk1 activation – imaging, HeLa, hydroxyurea, phospho-Chk1 antibody, percent positive cells, primary screen (AID 1186); settings: hydroxyurea-induced phospho-Chk1 immunofluorescence imaging, higher = more signal
# [5] = blockers of DNA damage checkpoint Chk1 activation – imaging, HeLa, hydroxyurea, phospho-Chk1 nuclear intensity, primary screen (AID 1187); settings: hydroxyurea-induced phospho-Chk1 immunofluorescence imaging, higher = more signal
SMILES,composite z-score [1],composite z-score (XIP peptide (Xip251-270)),z-score [2],z-score [3],z-score [4],z-score [5]
COC(=O)[C@@]1(Cc2ccc(F)cc2)[C@H]2c3cc(C(=O)N(C)C)n(Cc4ccc(C(F)(F)F)nc4)c3C[C@H]2CN1C(=O)c1ccccc1,0.338 (inactive),0.64,-1.68,-3.87 (inactive),0.93 (inactive),0.563 (inactive)
CCOC(=O)C[C@H]1[C@H](OC(=O)c2ccc(-c3ccccc3)cc2)[C@@H](NC(=O)C2CCCCC2)c2cc(OCCCO)ccc2N1C(=O)Cc1ccc(OC)cc1,-0.344 (inactive),-0.355,-0.0911,-2.2 (inactive),-0.0566 (inactive),0.295 (inactive)
CN1C2C=C(c3ccc(CO)cc3)C(C3C(=O)N(C(N)=O)C(=O)C32)C1C1CC1 (stereo unspecified),-0.313 (inactive),0.0909,-0.854,-6.63 (inactive),0.258 (inactive),0.169 (inactive)
CN1C(=O)C2C=CC(C(O)c3ccc(I)cc3)N(N(c3ccccc3)c3ccccc3)C2C1=O (stereo unspecified),0.157 (inactive),0.348,0.387,-1.5 (inactive),-0.839 (inactive),-1.1 (inactive)
COCCOC(=O)N1C(=O)[C@@]2(c3cc(C#CCNC(N)=O)ccc31)[C@H](c1ccc(O)cc1)N1[C@H](c3ccccc3)[C@H](c3ccccc3)OC(=O)[C@H]1[C@@H]2C(=O)N1CCc2cc(OC)c(OC)cc2C1,-0.0561 (inactive),0.329,-0.0011,-1.73 (inactive),0.0017 (inactive),-0.0878 (inactive)
C=CCOC(=O)[C@H]1[C@@H]2C(=O)O[C@@H](c3ccccc3)[C@@H](c3ccccc3)N2[C@@H](c2ccc(OCCOC(=O)[C@@H]3C[C@@H]4C(=O)N[C@@H](Cc5ccccc5)C(=O)N4[C@@H]3c3ccc(O)cc3)cc2)[C@]12C(=O)Nc1ccc(I)cc12,1.12 (inactive),0.751,-1.39,0.703 (inactive),-0.272 (inactive),-0.152 (inactive)
CCCCN1CC=CC23O[C@@H]4/C=C\CCC(C)OC(=O)C4[C@H]2C(=O)N(CCO)[C@@H]3C1=O (stereo partly specified),0.874 (inactive),-0.629,-0.165,-5.58 (inactive),-0.967 (inactive),-0.862 (inactive)
CC(C)(C)OC(=O)N1[C@@H](C=C(Br)Br)COC1(C)C,5.39 (inactive),-0.0146,0.438,-0.337 (inactive),-0.35 (inactive),-0.129 (inactive)
O=C1C2C=CC(C(O)c3ccccn3)N(Nc3ccc([N+](=O)[O-])cc3)C2C(=O)N1c1ccccc1 (stereo unspecified),0.406 (inactive),0.0784,-0.22,-5.58 (inactive),1.25 (inactive),-0.213 (inactive)
COc1ccc([Si](C)(C)[C@H]2[C@H](CC(=O)N(CCO)Cc3ccccc3)O[C@@]3(C(=O)N(Cc4cccc(N5CCCCC5=O)c4)c4ccccc43)[C@@H]2C)cc1,2.13 (inactive),0.587,-2.59,-0.38 (inactive),-0.929 (inactive),-0.607 (inactive)
C=CCN1C(=O)[C@@]2(O[C@@H](CCO)[C@H]([Si](C)(C)c3ccc(OC)cc3)[C@H]2C)c2cc(N3CCCCC3=O)ccc21,0.561 (inactive),0.625,-2.42,-6.02 (inactive),-1.22 (inactive),-0.485 (inactive)
CCCC[C@@H](O)C1=C(C)Cn2c(=O)n(-c3ccccc3)c(=O)n2[C@H]1CO,-0.387 (inactive),0.0389,0.0686,-0.901 (inactive),-0.522 (inactive),-0.621 (inactive)
CC(C)C(=C=CC[C@H](O)c1cccc(OCCO)c1)C[C@H](O)c1ccccn1,0.549 (inactive),0.806,-0.991,-3.81 (inactive),-0.428 (inactive),0.321 (inactive)
COC(=O)c1ccc(OC)c(/C=C\CC(OC(=O)c2ccncc2)c2ccccc2)c1 (stereo unspecified),0.601 (inactive),0.146,-1.33,-5.02 (inactive),-0.843 (inactive),-0.432 (inactive)
C=C(CCCC)C(=O)CC[C@H](OC(=O)c1ccccc1-c1ccccc1C(=O)O)c1cccc(OCCO)c1,-0.459 (inactive),0.614,-2.65,-6.4 (inactive),1.01 (inactive),0.182 (inactive)
C=CCOC(=O)[C@@H]1[C@H]2C(=O)O[C@H](c3ccccc3)[C@H](c3ccccc3)N2[C@H](c2ccc(OCCOC(=O)[C@H]3C[C@H]4C(=O)N[C@@H](CCCCN(C)C)C(=O)N4[C@H]3c3cccc(OCCO)c3)cc2)[C@@]12C(=O)Nc1ccccc12,0.876 (inactive),0.686,-0.405,-1.64 (inactive),-0.224 (inactive),-0.375 (inactive)

SMILES,composite z-score [1],composite z-score (XIP peptide (Xip251-270)),z-score [2],z-score [3],z-score [4],z-score [5]
COC(=O)[C@]1(Cc2ccccc2N=[N+]=[N-])N=C(c2ccc(OCCCO)cc2)O[C@@H]1c1ccccc1CN=[N+]=[N-],0.11 (inactive),0.729,-1.96,-1.15 (inactive),-0.446 (inactive),-0.437 (inactive)
CC[C@@H](O[Si](C#C[Si](C(C)C)(C(C)C)C(C)C)(C(C)C)C(C)C)c1cn([C@H](CO)Cc2ccccc2)nn1,-0.0433 (inactive),0.411,-0.348,-1.31 (inactive),-0.058 (inactive),-0.0008 (inactive)
COc1ccc(C#Cc2ccc3c(c2)[C@]2(C(=O)N3)[C@H](c3ccccc3OCCO)N3[C@H](c4ccccc4)[C@H](c4ccccc4)OC(=O)[C@H]3[C@@H]2C(=O)NC[C@H](O)c2ccccc2)cc1,0.134 (inactive),0.709,-2.01,-1.77 (inactive),-0.11 (inactive),0.108 (inactive)
COCCCNC(=O)[C@@]1(CCC(=O)OC(C)(C)C)N=C(c2ccc(OCCCO)cc2)O[C@H]1c1ccccc1,0.809 (inactive),0.754,-0.0488,-4.75 (inactive),0.185 (inactive),0.633 (inactive)
CO[C@H]1O[C@H](CO)[C@@H](OC(=O)Nc2cccc(F)c2)[C@H](OC(=O)Nc2ccc3c(c2)OCO3)[C@@H]1OC(=O)Nc1ccc2c(c1)OCO2,0.968 (inactive),0.894,-0.754,-6.1 (inactive),0.223 (inactive),0.613 (inactive)
C=CCN1C(=O)[C@]2(O[C@H](CCO)[C@@H]([Si](C)(C)c3ccc(OC)cc3)[C@@H]2C)c2cc(N3C(=O)c4ccccc4Oc4ccccc43)ccc21,0.297 (inactive),0.671,-2.42,-4.93 (inactive),-1.05 (inactive),-1.5 (inactive)
CC(C)(C)OC(=O)CC[C@@]1(C(=O)N2CCOCC2)N=C(c2ccc(OCCCO)cc2)O[C@@H]1c1ccccc1CN=[N+]=[N-],3.3 (inactive),0.838,-2.12,-4.94 (inactive),0.158 (inactive),0.291 (inactive)
CO[C@H]1O[C@H](CO)[C@@H](OC(=O)Nc2cccc(F)c2)[C@H](OC(=O)c2cc3ccccc3[nH]2)[C@H]1OC(=O)c1cc2ccccc2[nH]1,-0.194 (inactive),-0.141,-0.194,-0.266 (inactive),-0.313 (inactive),-0.455 (inactive)
O=C(N1CCOCC1)[C@]1(CCS(=O)(=O)c2ccccc2)N=C(c2ccc(OCCCO)cc2)O[C@@H]1c1ccccc1,1.24 (inactive),0.717,-2.21,-4.54 (inactive),-0.141 (inactive),0.0352 (inactive)
[N-]=[N+]=NCc1ccccc1C[C@@]1(C(N)=O)N=C(c2ccc(OCCCO)cc2)O[C@@H]1c1ccccc1N=[N+]=[N-],0.497 (inactive),0.63,-2.41,-4.99 (inactive),0.627 (inactive),1.02 (inactive)
CN1C(=O)C2C=CC(C(O)COCc3ccccc3)N(Nc3ccc([N+](=O)[O-])cc3[N+](=O)[O-])C2C1=O (stereo unspecified),0.649 (inactive),0.544,0.391,-4.41 (inactive),-0.589 (inactive),-0.803 (inactive)
COC(=O)[C@H](Cc1ccccc1)N1CC(C)(OC)O[C@@H](Cc2ccccc2)[C@H]1/C=C/C1CC1 (stereo partly specified),0.242 (inactive),-0.128,0.291,-4.77 (inactive),0.512 (inactive),1.22 (inactive)
CCCC1(C(=O)OC)C=C2C(=C(C(C)C)C(=O)C2C)CN1 (stereo unspecified),-0.275 (inactive),-0.619,0.77,-6.18 (inactive),0.493 (inactive),0.473 (inactive)
CCCCC(=C=CC[C@H](O)c1ccccc1OCCO)CCO,1.47 (inactive),-0.0255,-0.315,-3.54 (inactive),0.324 (inactive),0.181 (inactive)
COCCOC(=O)N1C(=O)[C@@]2(c3cc(C#CCNC(N)=O)ccc31)[C@H](C(N)=O)[C@H]1C(=O)O[C@H](c3ccccc3)[C@H](c3ccccc3)N1[C@@H]2c1ccc(O)cc1,0.201 (inactive),-0.532,1.75,-3.48 (inactive),0.319 (inactive),0.888 (inactive)
